High-throughput results (PubChem)
G9a inh = qHTS Assay for Inhibitors of Histone Lysine Methyltransferase G9a; Histone-lysine N-methyltransferase EHMT2 (Homo sapiens), Q96KQ7; G9a H3K9 monomethylation, AlphaScreen, 2 h; Potency, µM (highest dose often 102 µM), without a hit: at the highest dose activity, negative = inhibition, hits mostly inhibitors; 350,000 tested, 8.8% active; AID 504332, 2011; further: on the % scale 0 is the no-effect control and ±100 the full control effect; nearly all actives have a fitted effect of over 75% in size
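AlphaScreen read-out: biotin-H3K9 peptide (500 nM) methylation by 20 nM enzyme with 20 uM SAM, 2 h at room temperature after 15 min compound preincubation; anti-monomethyl H3K9 antibody plus donor/acceptor beads, 10 min dark.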
BAZ2B block = qHTS Assay for Inhibitors of BAZ2B; Potency, µM (titrated, usually from 114 µM), for inactives: top-dose activity change, negative = inhibition, hits mostly inhibitors; 360,000 tested, 4.4% active; AlphaScreen BAZ2B-H3K14Ac peptide displacement; AID 504333, 2011; Bromodomain adjacent to zinc finger domain protein 2B (Homo sapiens), Q9UIF8; further: on the % scale 0 is the no-effect control and ±100 the full control effect; nearly all actives have a fitted effect of over 60% in size
Target sequence (Q9UIF8 whole entry, looked up, the tested form may be a part): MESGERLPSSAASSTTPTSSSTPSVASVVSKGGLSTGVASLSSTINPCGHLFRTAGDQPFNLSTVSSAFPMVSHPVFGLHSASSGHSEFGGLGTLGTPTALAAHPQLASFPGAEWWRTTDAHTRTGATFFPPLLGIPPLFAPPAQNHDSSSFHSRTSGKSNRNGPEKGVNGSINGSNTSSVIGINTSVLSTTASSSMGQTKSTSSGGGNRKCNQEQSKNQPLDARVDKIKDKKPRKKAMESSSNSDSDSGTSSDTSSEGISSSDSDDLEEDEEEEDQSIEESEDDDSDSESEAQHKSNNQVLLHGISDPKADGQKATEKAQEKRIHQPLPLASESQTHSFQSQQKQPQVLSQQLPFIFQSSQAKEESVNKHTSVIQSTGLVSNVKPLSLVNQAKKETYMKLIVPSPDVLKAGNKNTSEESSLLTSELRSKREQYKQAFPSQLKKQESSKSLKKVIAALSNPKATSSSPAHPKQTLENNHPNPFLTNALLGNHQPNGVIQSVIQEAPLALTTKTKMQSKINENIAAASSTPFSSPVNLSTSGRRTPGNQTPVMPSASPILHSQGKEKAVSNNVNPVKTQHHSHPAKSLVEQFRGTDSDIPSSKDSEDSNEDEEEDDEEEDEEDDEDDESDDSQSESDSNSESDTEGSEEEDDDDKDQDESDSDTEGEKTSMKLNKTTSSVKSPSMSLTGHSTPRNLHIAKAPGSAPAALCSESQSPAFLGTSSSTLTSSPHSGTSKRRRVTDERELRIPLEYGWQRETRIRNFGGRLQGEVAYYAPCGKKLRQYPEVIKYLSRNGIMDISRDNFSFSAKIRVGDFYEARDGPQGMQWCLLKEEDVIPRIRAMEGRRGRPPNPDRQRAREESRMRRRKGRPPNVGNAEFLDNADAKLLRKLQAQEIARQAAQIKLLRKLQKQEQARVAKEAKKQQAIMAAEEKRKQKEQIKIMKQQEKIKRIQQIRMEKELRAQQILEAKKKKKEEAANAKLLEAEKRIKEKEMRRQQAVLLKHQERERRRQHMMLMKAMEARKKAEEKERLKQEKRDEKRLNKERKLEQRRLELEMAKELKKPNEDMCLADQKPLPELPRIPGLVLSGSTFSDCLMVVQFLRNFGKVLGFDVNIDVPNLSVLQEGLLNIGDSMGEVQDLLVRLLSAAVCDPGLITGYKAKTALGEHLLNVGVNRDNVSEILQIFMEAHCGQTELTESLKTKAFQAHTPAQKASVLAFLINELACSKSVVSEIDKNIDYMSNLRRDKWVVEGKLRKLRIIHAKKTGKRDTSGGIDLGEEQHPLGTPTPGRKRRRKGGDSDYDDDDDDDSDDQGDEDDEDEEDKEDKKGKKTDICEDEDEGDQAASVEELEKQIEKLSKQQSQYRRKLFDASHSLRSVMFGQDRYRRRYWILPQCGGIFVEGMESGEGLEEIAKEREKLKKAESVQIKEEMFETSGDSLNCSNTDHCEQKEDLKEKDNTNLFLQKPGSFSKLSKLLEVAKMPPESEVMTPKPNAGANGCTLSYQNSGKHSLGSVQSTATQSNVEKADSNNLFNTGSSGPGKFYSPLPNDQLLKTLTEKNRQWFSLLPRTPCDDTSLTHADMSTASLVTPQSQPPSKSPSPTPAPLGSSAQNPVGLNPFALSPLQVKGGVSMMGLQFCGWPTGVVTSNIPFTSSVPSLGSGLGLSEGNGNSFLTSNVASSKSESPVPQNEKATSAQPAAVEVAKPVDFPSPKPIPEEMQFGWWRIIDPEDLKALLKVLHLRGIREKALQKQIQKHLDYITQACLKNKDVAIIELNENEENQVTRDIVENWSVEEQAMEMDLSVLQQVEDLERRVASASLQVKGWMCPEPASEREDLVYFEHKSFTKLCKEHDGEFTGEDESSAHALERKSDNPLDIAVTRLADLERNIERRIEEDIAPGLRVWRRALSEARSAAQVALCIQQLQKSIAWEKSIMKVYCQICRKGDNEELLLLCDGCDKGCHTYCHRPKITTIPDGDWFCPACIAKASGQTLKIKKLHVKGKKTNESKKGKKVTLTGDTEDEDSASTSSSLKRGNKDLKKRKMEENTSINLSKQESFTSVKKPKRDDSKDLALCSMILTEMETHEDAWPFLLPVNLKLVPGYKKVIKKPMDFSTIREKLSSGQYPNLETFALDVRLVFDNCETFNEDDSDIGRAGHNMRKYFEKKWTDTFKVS
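Inhibition is scored as reduced AlphaScreen emission. The BAZ2B/b-H3(5-23)K14Ac complex (50 nM each) in PBS pH 7.4, 0.01% Tween-20 meets compound (up to 110 uM) for 30 min at RT before bead addition.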
L3MBTL1 block = qHTS Assay for the Inhibitors of L3MBTL1. AlphaScreen L3MBTL1–H3K9me1 peptide binding. Potency, µM (titrated, usually from 57.1 µM), for the others: at the highest dose activity, negative = inhibition, actives largely listed as inhibitors. 230,000 tested, 0.66% active. AID 485360, 2010. Lethal(3)malignant brain tumor-like protein 1 (Homo sapiens), Q9Y468; further: on the % scale 0 is the no-effect control and ±100 the full control effect; nearly all actives have a fitted effect of over 60% in size
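Read-out is AlphaScreen signal from streptavidin donor and nickel chelate acceptor beads (10 ug/mL final each) bridging L3MBTL1 (50 nM) and biotinylated K9-monomethylated H3(1-15) peptide (75 nM), after 30 min compound exposure at room temperature.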
HP1b chromo inh = HTS for Inhibitors of HP1-beta Chromodomain Interactions with Methylated Histone Tails; Potency, µM (titrated, usually from 114 µM), for inactives: at the highest dose activity change, negative = inhibition, actives largely listed as inhibitors; 390,000 tested, 0.56% active; Chromobox protein homolog 1 (Homo sapiens), P83916; AlphaScreen HP1-beta / biotin-H3K9me3 peptide binding; further: nearly all actives have a fitted effect of over 70% in size
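Compound inhibition of the preformed complex between 50 nM HP1-beta and 50 nM biotinylated H3K9me3 peptide was read by AlphaScreen. Buffer was PBS pH 7.4 with 0.01% Tween-20. Incubations ran 30 min at room temperature, with 10 ug/mL donor/acceptor beads.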
JMJD2A Tudor inh = qHTS Assay for Inhibitors of JMJD2A-Tudor Domain; Potency, µM (highest dose often 114 µM), for inactives: top-dose activity change, negative = inhibition, most hits filed as inhibitors; 390,000 tested, 4.4% active; Lysine-specific demethylase 4A (Homo sapiens), O75164; AlphaScreen JMJD2A-Tudor / H3K4me3 peptide binding; further: on the % scale 0 is the no-effect control and ±100 the full control effect; nearly all actives have a fitted effect of over 50% in size
Sfp PPTase inh = qHTS Assay for Inhibitors of Bacillus subtilis Sfp phosphopantetheinyl transferase (PPTase); Biochemical Sfp PPTase activity, qHTS; AID 1490, 2009; Potency, µM, for the others: largest response in the series, negative = inhibition, hits mostly inhibitors; 4'-phosphopantetheinyl transferase ffp (Bacillus subtilis), Q9F4F7; 310,000 tested, 3.5% active;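 further: the enzyme is Sfp with the accession as filed and its product quenches rhodamine fluorescence; 0% = enzyme reaction without inhibitor and -100% = no enzyme wells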
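After 15 min at room temperature with compound, 15 nM Sfp received 5 uM rhodamine-CoA plus 12.5 uM BHQ-2-ybbR (50 mM Hepes pH 7.6, 10 mM MgCl2). Rate came from the fluorescence difference over 30 min, ex 525/em 598 nm.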
Numbers without * were called inactive; ? = inconclusive; . = no result shown; ! = a repeat was not active; [ ] = another dose, or the depositor's remark. Most compounds without a hit are left out; they make up all but 12% or so of the library. The call rests on the fitted dose curve; in most records, active means well fitted curve in the direction sought with a large enough effect; inconclusive means small, poorly fitted or top-dose-only effect, or another doubt; inactive means no such curve, though single readings can be large; an effect the other way counts as inactive or inconclusive. Potency means the concentration at half of the fitted maximal effect.

SMILES	G9a inh	BAZ2B block	L3MBTL1 block	HP1b chromo inh	JMJD2A Tudor inh	Sfp PPTase inh
CCC(=O)N1c2ccc(S(=O)(=O)CCC(=O)Nc3ccc(OC)cc3OC)cc2CC1C (stereo not given)	40µM*	-27%	.	25%[57 µM]	?	-12%
COc1ccc(Cl)cc1NC(=O)C/C(C)=N/NC(=O)c1ccc(O)cc1	71µM*	-28%	-11%	30%	-12%	11%
CCCCCc1cc(=O)oc2c(C(CCN(CC)CC)c3cc(OC)c(OC)c(OC)c3)c(OC)cc(OC)c12 (stereo not given)	10%[59 µM]	-31%	.	12%	?	?
CC(=O)C1=C(O)C(=O)N(Cc2ccco2)C1c1ccccc1 (stereo not given)	50µM*	?	-1%	8%	?	56µM*
C/C(=C\C(=O)c1sccc1Cl)N(C)C	19%[59 µM]	?	30%	18%	-2%	-17%
Cc1ccc(-c2ccc(/C=N/c3ncn[nH]3)o2)cc1Cl	-27%[12.7 µM]	?	5%	36%	-5%	56µM*
Cc1ccc2occ(CC(=O)N3CCN(c4cccc(Cl)c4)CC3)c2c1	7%[59 µM]	-5%	.	3%	-11%	.
Cc1cc(C)c(S(=O)(=O)NCCc2cc3c(C)ccc(C)c3[nH]c2=O)c(C)c1	-2%[59 µM]	-2%	.	26%	-6%	.
CCC(C)[C@@H](N)C(=O)N/N=C/c1cccc2nccnc12 (stereo not given in full)	-42%	79µM*	-1%	22%	50µM*	?
CC(C)(C)C1CCc2c(sc3c2C(=O)NC(c2ccco2)N3)C1 (stereo not given)	10µM*	-1%	9%	13%	?	56µM*
CCOC(=O)c1sc(N2C(=O)C(O)=C(C(=O)c3ccco3)C2c2ccco2)nc1C (stereo not given)	8.9µM*	?	.	?	16µM*	-19%
COC(=O)C1=C(C)N(C)C(=O)NC1c1cc2c(cc1[N+](=O)[O-])OCO2 (stereo not given)	?	50µM*	.	29%	-2%	14µM*
CS(=O)(=O)c1ccc(C(O)C(CO)NC(=O)C(Cl)Cl)cc1 (stereo not given)	-41%[2.33 µM]	.	.	.	.	11%
CS(=O)(=O)c1ccc(C(=O)OCC(=O)NCC2CCCO2)cc1[N+](=O)[O-] (stereo not given)	.	.	.	30%	-9%	.
Cn1nc(C(=O)NCc2ccc(F)cc2)c2c1-c1ccccc1SC2	14µM*	10µM*	.	?	28µM*	.
CCc1noc(C)c1C(=O)N1CCN(S(=O)(=O)c2ccc(C)cc2)CC1	5%	1%	0%	33%	-2%	.
CCOc1ccccc1CN1CCN(Cc2ccc3cc(F)ccc3n2)CC1CCO (stereo not given)	79µM*	-31%	-4%	36%	-14%	9%
CC(C)c1nnc(NC(=O)c2cccc(NC(=O)C(F)(F)F)c2)s1	13µM*	-12%	2%	-7%	-12%	?
COc1ccc(-c2nnc(SCc3cccc(C)c3)n2N)cc1	16%[59 µM]	2%	0%	18%	17%	25%
NS(=O)(=O)c1ccc(NC(=O)CSc2nc3c(cnn3-c3ccccn3)c(=O)[nH]2)cc1	40µM*	9%	-3%	14%	?	.
Cc1nc2cc(N)ccc2n1C1CCCCC1	14µM*	?	-13%	21%	-35%	-19%
COc1ccc(NC(=O)c2c(C)oc3ccc(O)c(CN4CCC(C)CC4)c23)cc1Cl	-36%[59 µM]	?	.	-11%	?	.
COCCNC(=O)c1cccc(OC2CCN(Cc3ccc(Cl)c(F)c3)CC2)c1	2%	-7%	0%	22%	-8%	25%
